The full list was thinned out, with hits kept by preference.
Mtb RmlCD inh: M. tuberculosis RmlC/RmlD coupled enzyme inhibitors, primary screen, biochemical, compound mixtures, 384-well, from 1536-well plates; actives 0.03% (n = 160,000); RmlC+RmlD coupled enzyme assay, percent inhibition; primary screen in compound mixtures; AID 1533, 2009; inhibition, % at 3.6 µM; in the data active = inhibition mostly above about 34%, no sharp cut-off
YopH inh: YopH tyrosine phosphatase inhibitors, primary screen, biochemical, fluorescence Ex485/Em525. YopH tyrosine phosphatase [Yersinia enterocolitica]. inhibition, % (concentration not given with the values). actives 0.16% (n = 140,000); in the data active = inhibition above about 50%
Each line names hits and unclear results; the compound was inactive in the other large screens.

COC(=O)c1[nH]c(C)c(/C(O)=C2\C(=O)C(=O)N(CCN3CCOCC3)C2c2ccc(C)o2)c1C (centres undefined)	none (no result: YopH inh)
CN1C(=O)C(Cc2c[nH]c3ccccc23)C(=O)N(C)C1=O	none (no result: Mtb RmlCD inh)
COCCNC(=O)c1c(NC(=O)c2ccco2)n(Cc2ccccc2)c2nc3ccccc3nc12	none
C=CCn1c(C(C)(C)C)nc2ccccc21	none (no result: YopH inh)
O=C(c1ccco1)[C@@H]1[C@@H]2C(=O)N(c3ccc(F)cc3)C(=O)[C@@H]2[C@H]2C=Cc3ccccc3N21	none
O=C(COC(=O)c1cc(-c2ccco2)nc2ccccc12)NCc1ccccc1	none (no result: Mtb RmlCD inh)
O=C(c1ccc(F)cc1)[C@@H]1[C@@H](C(=O)c2ccccc2)[C@@]2(C(=O)Nc3ccccc32)[C@H]2c3ccccc3C=CN12	YopH inh 83
COCCCNC(=O)C1CCCN(C(=O)Nc2ccc(OC)cc2)C1 (centres undefined)	YopH inh 53.3 (no result: Mtb RmlCD inh)
O=C1C(=O)N(c2ccc(O)cc2)C(c2ccccc2[N+](=O)[O-])/C1=C(\O)c1ccccc1 (centres undefined)	none (no result: YopH inh)
CC(C)C(=O)NCc1cc(-c2ccccc2)no1	none (no result: YopH inh)
Cc1cc(C)c2c(=O)[nH]c(SCC(=O)c3ccc(C)c(C)c3)nc2n1	none (no result: YopH inh)
CCOC(=O)CNc1c(-c2ccc(Cl)cc2)nc2cnccn12	none (no result: Mtb RmlCD inh)
COc1ccc2c(c1)c(=O)cc(C)n2CC(=O)NCc1ccco1	YopH inh 92.6 (no result: Mtb RmlCD inh)
Cc1ccccc1Nc1cc2ccccc2c(=O)[nH]1	YopH inh 101.2
N[C@@H](Cc1ccccc1)c1nnc(SC/C=C/c2ccccc2)o1	none (no result: YopH inh)
CCc1ccc(S(=O)(=O)/N=C2\C=CC(=O)c3ccccc32)cc1	none (no result: YopH inh)
O=C(NNS(=O)(=O)c1ccccc1[N+](=O)[O-])c1cccnc1	none (no result: YopH inh)
CC(=O)NC1=C(NC2CCS(=O)(=O)C2)C(=O)c2ccccc2C1=O (centres undefined)	none
CN(C1=C(NC(=O)c2ccccc2)C(=O)c2ccccc2C1=O)C1CCS(=O)(=O)C1 (centres undefined)	YopH inh 65 (no result: Mtb RmlCD inh)
CC(C)(C)C(=O)[C@@H]1[C@@H]2C(=O)N(c3ccc4c(c3)OCCO4)C(=O)[C@@H]2C2c3ccccc3C=CN21 (some centres undefined)	none (no result: Mtb RmlCD inh)
Cc1cc(C)nc(Sc2ncnc(N)c2[N+](=O)[O-])n1	none (no result: YopH inh)
Cc1cc2ccccc2c(=O)[nH]1	none
O=C1CCCC2=C1C1(O)C(=O)c3ccccc3C1(O)O2 (centres undefined)	YopH inh 98.8
O=C(c1ccco1)[C@@H]1[C@@H]2C(=O)N(c3ccccc3)C(=O)[C@@H]2C2c3ccccc3C=CN21 (some centres undefined)	YopH inh 82 (no result: Mtb RmlCD inh)
O=C1c2cccnc2C(=O)N1Cc1ccccc1	none
COc1ccc(/C=C/C(=O)OCC(=O)Nc2ccc(C)cc2)cc1S(=O)(=O)N1CCOCC1	none
COc1cccc(-c2nc(CS(=O)(=O)c3ccccc3)no2)c1	none
COc1ccc(OC)c(NC(=O)c2ccc(OC3CSC3)cc2)c1	none (no result: YopH inh)
CCOC(=O)CNc1c(-c2ccc(F)cc2)nc2cnccn12	Mtb RmlCD inh 50.8
Cc1csc(SCC(=O)c2c(N)n(C)c(=O)n(C)c2=O)n1	none
COc1ccc(C(=O)OC2CCN(C)CC2)cc1	none (no result: Mtb RmlCD inh)
O=C(c1ccco1)[C@@H]1[C@@H]2C(=O)N(c3ccc(F)cc3)C(=O)[C@@H]2C2c3ccccc3C=CN21 (some centres undefined)	YopH inh 73.7
C=CCN1C(=O)SC(Cc2cccc(OC)c2O)C1=O (centres undefined)	none (no result: YopH inh)
O=c1[nH]c(-c2ccccn2)cc2ccccc12	none
O=C1Cc2ccccc2C(=O)N1Cc1ccccc1	YopH inh 82.5
COC(=O)Cc1cnc(NC(=O)C2C3CCC(C3)C2C(=O)O)s1 (centres undefined)	YopH inh 50.9
CCOc1ccccc1NC(=O)N1CCC(C(=O)c2ccc(F)cc2)CC1	none
Oc1ccc(C=Nc2ccc3ncccc3c2)c(O)c1	YopH inh 72
Cc1ccc(N2C(=O)[C@@H]3[C@H](C2=O)C2c4ccccc4C=CN2[C@@H]3C(=O)c2ccco2)c(C)c1 (some centres undefined)	YopH inh 95 (no result: Mtb RmlCD inh)
CN1C(=O)C(Cc2cccc3ccccc23)C(=O)N(C)C1=O	YopH inh 55.1
CC1CCN(CC(=O)Nc2cccc(Cl)c2)CC1	none (no result: YopH inh)
COc1ccc(C(=O)N(C)C2CCN(C)CC2)cc1S(=O)(=O)Nc1cc(Cl)ccc1Cl	none (no result: YopH inh)
CCCCC1=CC2=CC(=O)C(C)(OC(=O)CC)C(=O)C2=CN1Cc1ccc2c(c1)OCO2 (centres undefined)	none (no result: YopH inh)
CC(C(=O)N1CCc2ccccc21)N1CCc2ccccc2C1 (centres undefined)	none (no result: Mtb RmlCD inh)
CCOCCCn1c(C)nc2c(c1=O)c1nc3ccccc3nc1n2CCC1=CCCCC1	none

Compound activity deposited in PubChem by several laboratories.
